Assay outcomes as filed in PubChem.
NS1 function inh = inhibitors of influenza NS1 protein function; 0.4% of 270,000 active; Potency, µM (titrated, usually from 46.1 µM), for the others: top-dose activity, positive = more growth; calls by dose curve; note: actives are rising curves; nearly all actives have a fitted effect of over 50% in size
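A cell-based growth assay was used: compounds that relieve NS1-induced slow growth of budding yeast raise OD600. Assay medium was yeast nitrogen base with ammonium sulphate and -URA supplement, pH 6.0, with 2% galactose.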
SARS PLpro yeast = blocks SARS-CoV papain-like protease in a yeast assay; S. cerevisiae expressing SARS-CoV PLpro, growth rescue; Potency, µM (series often up to 32.9 µM), for inactives: top-dose activity, positive = growth rescue, usual class: activators; 0.19% of 330,000 active; calls by dose curve; note: 0% is about no effect; nearly all actives have a fitted effect of over 55% in size
Pf growth 96h = P. falciparum growth inhibition at 96 hour, primary screen for plastid delayed-death inhibitors; P. falciparum luciferase reporter growth, 96 h; Potency, µM (highest dose often 28.7 µM), for inactives: top-dose activity change, negative = inhibition, most hits filed as inhibitors; 6.9% of 320,000 active; AID 504834; note: % is set by controls: 0 for no effect and ±100 for the full control effect
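Parasite growth measured via integrated firefly luciferase reporter in P. falciparum. Infected erythrocytes at 2% hematocrit, 0.05% parasitemia final were treated 96 hours at 37 C under 5% CO2, and luminescence was read.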
Pf growth 48h = inhibits P. falciparum growth in the first generation, 48 h; P. falciparum luciferase growth in erythrocytes, 48 h; 5.9% of 310,000 active; Potency, µM (highest dose often 28.7 µM), without a hit: top-dose activity change, negative = inhibition, most hits filed as inhibitors; note: % is set by controls: 0 for no effect and ±100 for the full control effect
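Luminescence readout; reporter = integrated firefly luciferase in P. falciparum. RBC culture at 2% hematocrit, 0.1% parasitemia final, 37 C/5% CO2; decreased signal taken as growth inhibition.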
An asterisk follows results filed as active; ? = inconclusive; . = no result shown; [ ] = dose if it differs, or a comment. A selection: hits, their analogues and other compounds. The true share with any hit is near 10%. Unless noted, calls come from the whole dose curve; as a rule, active = well fitted inhibition curve with a large enough effect; inconclusive = small, poorly fitted or top-dose-only effect, or another doubt; inactive = no such curve, though single readings can be large or run the other way. Potency is the fitted concentration of half-maximal effect.

SMILES	NS1 function inh	SARS PLpro yeast	Pf growth 96h	Pf growth 48h
O=C(COc1ccccc1)Nc1cc(C(F)(F)F)ccc1N1CCCC1	-12%	-7%	-6%	?
Cc1csc2nc(O)c(C(=O)NCC3CCCO3)c(=O)n12 (stereo not drawn)	.	7%	-4%	?
COc1ccc(-c2nn(-c3ccccc3)cc2/C=N/NC(N)=S)cc1OC	?	25%	15µM*	12µM*
Cc1ccc(S(=O)(=O)NCC(=O)N2CCc3ccccc3C2)cc1	7%	4%	?	?
COc1ccc(N(C(=O)c2cccnc2)S(=O)(=O)c2cc(OC)ccc2OC)cc1	-1%	2%	1%	-16%
CC(C(=O)NC1CCCC1)N1CCN(Cc2ccccc2)CC1 (stereo not drawn)	.	-1%	75%	34%
CC(=O)Oc1ccc(/C(C)=N/N2CCN(Cc3ccc(C)cc3)CC2)cc1	-2%	16%	?	?
CCc1sc(C(=O)Nc2cccc(C(C)=O)c2)cc1C	-9%	-66%	72%	75%
COc1cccc(/C=C/C(=O)Nc2ccc3nc4n(c(=O)c3c2)CCCC4)c1OC	.	1%	?	2.1µM*
CCN(CC)S(=O)(=O)c1cc(NC(=O)C(C)N2CCc3ccccc32)ccc1C (stereo not drawn)	.	2%	10µM*	?
S=C(NCc1ccccc1)NCc1ccccc1Cl	-44%	28%	?	6%
O=C(Nc1ccccc1-c1ccccc1NC(=O)c1ccco1)c1ccco1	-16%	9%	?	10µM*
COc1ccc(C2C(C(=O)Nc3ccc4c(c3)OCCO4)c3ccccc3C(=O)N2C)cc1 (stereo not drawn)	-4%	-2%	?	5.2µM*
N#Cc1ccccc1OCC(=O)N1CCN(S(=O)(=O)c2ccc(Cl)cc2)CC1	.	-4%	10µM*	?
CCCCCOc1ccc(CSC(=N)N)cc1[N+](=O)[O-]	6%	2%	0.47µM*	?
COc1ccc(OC)c(NC2=NC3(CCCCC3)N=C(N)N2)c1	1%	2%	-17%	?
Cc1cc(C)c2cc3c(N)c(C(=O)Nc4c(C)[nH]c(=O)[nH]c4=O)sc3nc2c1	1.4µM*	-15%	-22%	-19%
CN1C(=O)C(O)(CC(=O)c2cccnc2)c2ccccc21 (stereo not drawn)	-15%	-11%	?	-8%
O=C(O)c1cccc(NC(=O)c2ccc(S(=O)(=O)c3ccccc3)cc2)c1	21%	-5%	12µM*	46%
CN(c1ccccc1)S(=O)(=O)c1ccc(C(=O)Nc2nnc(-c3ccco3)o2)cc1	.	12%	7.4µM*	?
COc1ccc(CC(=O)N(C)Cc2cccc(OC)c2OC)cc1S(=O)(=O)N1CCOCC1	.	-5%	-2%	?
CN(C)CCn1c2c(c(SCC(=O)Nc3ccc4c(c3)OCCO4)nc1=O)CCC2	.	-4%	6%	-8%
CN(CC(=O)Nc1ccc(Cl)cc1)C(=O)c1cccc(S(=O)(=O)N(C)C)c1	-14%	10%	10µM*	?
O=C(Cc1ccc2ccccc2c1)Nc1ccccc1Br	6%	1%	3.3µM*	?
CCOC(=O)Cc1csc(NC(=O)CSc2nc(=O)[nH]c3c2CCCC3)n1	.	-5%	?	?
SMILES	NS1 function inh	SARS PLpro yeast	Pf growth 96h	Pf growth 48h
C[C@@]12C(=O)Nc3cc(Cl)ccc3C(=O)N1[C@H]1c3cc(Br)ccc3OC[C@@H]1[C@@H]2c1ccccc1	.	1%	9.3µM*	9.3µM*
O=C(Cc1c(Sc2ccccc2)c2ccccc2n1Cc1ccccc1)NCCO	17%	-3%	?	?
CCCC(=O)Nc1c2c(nn1-c1ccc(C)cc1C)CSC2	10%	-12%	34%	-15%
CN(C)S(=O)(=O)c1ccc(NC(=O)CSc2nnc(-c3ccco3)o2)cc1	.	3%	.	.
Cc1ccsc1/C=N/n1c(C2CCCCC2)n[nH]c1=S	14%	15%	74%	-4%
O=S(=O)(CCc1nc2ccccc2[nH]1)c1ccc(Br)cc1	6%	-7%	10µM*	?
Nc1ccc(N2CCCCC2)cc1N1CCCCC1	9%	-11%	38%	3.3µM*
CC[C@@]12C(=O)N(c3cccc(C)c3)C(=O)N1[C@H](c1ccc(Br)cc1)[C@@H]1C(=O)N(C(C)(C)C)C(=O)[C@@H]12	17%	2%	2.3µM*	3.3µM*
C=CCNC(=O)C1CCC(=O)N1S(=O)(=O)c1ccc(C)cc1 (stereo not drawn)	13%	-4%	?	5%
Cc1cccc2c1N(N=O)CCC2	8%	24%	32%	41%
CN1CCN(CC(O)(c2ccc(Cl)cc2)c2ccc(Cl)cc2)CC1	.	2%	15µM*	9.3µM*
CCn1c(=O)c(C(=O)CN(C)CC(=O)Nc2ccccc2Br)c(N)n(Cc2ccccc2)c1=O	.	2%	?	10µM*
Cc1noc(C)c1S(=O)(=O)N(CC(=O)NC1CCC(C)CC1)c1ccc(C(C)C)cc1 (stereo not drawn)	6%	0%	?	10µM*
CN(C)CC(C)(C)CNS(=O)(=O)c1ccc(OC(F)(F)F)cc1	-4%	-2%	2%	3%
CC(C)(C)NC(=O)NC(=O)COC(=O)C1CCN(S(=O)(=O)c2cccs2)CC1	.	0%[6.58 µM]	?	10%
COc1cc(C(C(=O)NC(C)(C)C)N(Cc2ccccc2)C(=O)c2cnccn2)cc(OC)c1OC (stereo not drawn)	-1%	-4%	?	0%
Cc1ccc(C(=O)NCCNC(=O)Cc2ccccc2)cn1	8%	1%	1%	16%
O=C(Nc1ccc(N2CCCCCC2)cc1)c1cccc(S(=O)(=O)N2CCOCC2)c1	.	5%	10µM*	13µM*
O=C1N=C(N2CCC(Cc3ccccc3)CC2)S/C1=C/c1cn[nH]c1-c1ccccc1	18%	5%	?	?
Cc1ccc(N(CC(=O)N/N=C/c2ccc(OC3CSC3)cc2)S(=O)(=O)c2ccccc2)cc1	13%	-3%	-1%	?
CN1CCCN(C(=O)c2cccc(Br)c2)CC1	22%	2%	?	-8%
CC(C)(C)OC(=O)NCc1ccc(CNC(=O)c2[nH]cnc2C(=O)N[C@@H](Cc2ccccc2)C(=O)OCc2ccccc2)cc1	?	1%	3.3µM*	?
CN1/C(=C\C(=O)Nc2cccnc2)c2ccccc2CC1(C)C	5%	6%	5.9µM*	?
